# According to PubChem BioAssay (NCI):
# Several values for one entry are separate records, joined by “and”; a condition that tells them apart may be missing. Equal entries are not always repeated. The panel holds about 83,000 compounds, 20% with a hit somewhere; the sample as a whole holds those more often.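 Percent growth is the endpoint: 0 to 100 indicates growth inhibition (40 means 60% inhibition), 0 means no net growth, and negative values indicate cell death.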 Values without a mark were called inactive. Activity calls are given as the source filed them. The calls were made as follows: active = growth percent below 10; inactive = the rest.
# Experiments:
# Assay in all cases: NCI-60 one-dose screen, 48 h (100 = growth as untreated, 0 = no growth, -100 = all killed)
# UO-31 renal = conditions: 10 µM unless noted
# TK-10 renal = conditions: 10 µM
# ACHN renal = conditions: 10 µM unless noted
# CAKI-1 renal = conditions: 10 µM unless noted
# A498 renal = conditions: 10 µM unless noted
# HL-60(TB) leukemia = conditions: 10 µM unless noted
# MOLT-4 leukemia = conditions: 10 µM unless noted
# SR leukemia = conditions: 10 µM unless noted
# RPMI-8226 leukemia = conditions: 10 µM unless noted
# OVCAR-8 ovarian = conditions: 10 µM
# OVCAR-5 ovarian = conditions: 10 µM unless noted
# OVCAR-4 ovarian = conditions: 10 µM unless noted
# SK-OV-3 ovarian = conditions: 10 µM unless noted
# IGROV1 ovarian = conditions: 10 µM unless noted
# OVCAR-3 ovarian = conditions: 10 µM unless noted
# NCI/ADR-RES ovarian = conditions: 10 µM unless noted
# T-47D breast = conditions: 10 µM unless noted
# BT-549 breast = conditions: 10 µM unless noted
# MDA-MB-435 melanoma = conditions: 10 µM unless noted
# HS 578T breast = conditions: 10 µM unless noted
SMILES,growth (UO-31 renal),growth (TK-10 renal),growth (ACHN renal),growth (CAKI-1 renal),growth (A498 renal),growth (HL-60(TB) leukemia),growth (MOLT-4 leukemia),growth (SR leukemia),growth (RPMI-8226 leukemia),growth (OVCAR-8 ovarian),growth (OVCAR-5 ovarian),growth (OVCAR-4 ovarian),growth (SK-OV-3 ovarian),growth (IGROV1 ovarian),growth (OVCAR-3 ovarian),growth (NCI/ADR-RES ovarian),growth (T-47D breast),growth (BT-549 breast),growth (MDA-MB-435 melanoma),growth (HS 578T breast)
O=C1c2ccccc2C(=O)C(Cl)C1Cl (configuration not stated),-98.5% (active),-97.4% (active),-100% (active),64.5%,133%,-24.2% (active),-8.44% (active),35.6%,31.1%,91.9%,112%,-89% (active),99.5%,78.4%,-75.2% (active),86.5%,-38% (active),78.5%,95.9%,
c1ccc2c(c1)[nH]c1c2cc[n+]2cc3c(cc12)CCCC3,,,,,,13.5%,,,,,,,,,,,,,,
Cc1ccc(C(=O)OC(C(=O)O)C(OC(=O)c2ccc(C)cc2)C(=O)O)cc1 (configuration not stated) (tested in a mixture with another compound),,93.2%,66%,50.7%,77.7%,23.5%,35.9%,,-3.01% (active),61.4%,67%,58.9%,69.7%,63%,44.5%,56.3%,,17.5%,51.3%,40%
CCC1(O)CC(OC2CC(N(C)C)C(OC3CC4OC5CC(=O)C(C)OC5OC4C(C)O3)C(C)O2)c2c(cc3c(c2O)C(=O)c2c(O)ccc(O)c2C3=O)C1C(=O)OC (configuration not stated),-39.6% (active),-28.7% (active),-17.6% (active),-15.4% (active),-71.4% (active),-41.6% (active),-9.49% (active),-6.58% (active),-53% (active),,-16.1% (active),-53.9% (active),16.1%,-78.1% (active),4.8% (active),-20% (active),-2.73% (active),-76.3% (active),-94.1% (active),-37% (active)
C[C@H]1CCC/C=C/[C@@H]2C[C@H](O)C[C@H]2[C@H](O)/C=C/C(=O)O1,-22.9% (active),-31.1% (active),1.27% (active),-2.67% (active),-37.1% (active),-22.5% (active),-7.93% (active),-6.07% (active),-17.9% (active),,32.1%,-30.5% (active),35.9%,-54.8% (active),-37.4% (active),7.27% (active),-26.1% (active),2.5% (active),0.489% (active),57.9%
CC(=O)O[C@H]1C[C@@H]2OC3C=C(C)CCC3(C)[C@@]1(C)[C@@]21CO1 (some centres not stated),-5.32% (active) and -11.9% (active),-18.9% (active) and -20.4% (active),-34.8% (active) and -29.9% (active),-16.9% (active) and -24.9% (active),-38.7% (active),-42% (active),-15.6% (active) and -30.2% (active),-17.5% (active),-16.3% (active) and -26.9% (active),-9.39% (active) and -19.9% (active),6.22% (active) and 5.12% (active),-5.17% (active) and -15.1% (active),5.54% (active) and -8.41% (active),-12.6% (active) and -11.8% (active),-17.6% (active) and -41.3% (active),-14% (active) and -10.5% (active),-4.55% (active) and -14.4% (active),-28.8% (active) and -11.6% (active),-21.1% (active) and -27.5% (active),-6.29% (active)
CCOC(=O)C(NC(=O)C(Cc1ccc(N(CCCl)CCCl)cc1)NC(C)=O)C(C)C (configuration not stated),82.5%,95.5%,42.7%,40.8%,107%,44.9%,56.6%,28.2%,85.1%,83.1%,105%,96.4%,82.5%,79.3%,92.5%,88%,74.5%,87%,101%,101%
CC1=C(CO)C2=C(C)C3(CC3)[C@@](C)(O)C(=O)C2=C1,-40.5% (active),-23.3% (active),-16.4% (active),-17% (active),-66.5% (active),-32.9% (active),16%,21.4%,80.2%,,14.3%,,16.3%,,-1.49% (active),3.84% (active),7.12% (active),-55.8% (active),10.7%,8.86% (active)
